Active and inactive are the calls of the source. Rule for the calls: active = hit-call score of the fitted dose curve at least 0.9, where 1 is the maximum; inactive = score below 0.9.
assay: CEETOX_H295R_OHPROG: CeeTox H295R High-throughput Steroidogenesis Assay for OH-Progesterone (OHPROG) (AID 2283435); conditions: actives raise or lower the signal
Procedure: CEETOX_H295R is a cell-based, multiplexed-readout assay that uses H295R, a human adrenal gland cell line, with measurements taken at 48 hours after chemical dosing in a 96-well plate.CEETOX_H295R_OHPROG is one of 23 assay component(s) measured or calculated from the CEETOX_H295R assay. It is designed to make measurements of hormone induction, a form of inducible reporter, as detected with absorbance signals by HPLC-MS-MS technology.Data from the assay component CEETOX_H295R_OHPROG was analyzed into 1 assay endpoint. This assay endpoint, CEETOX_H295R_OHPROG, was analyzed with bidirectional fitting relative to DMSO as the negative control and baseline of activity. Using a type of inducible reporter, gain or loss-of-signal activity using HPLC-MS-MS was used to understand synthesis of 17alpha-hydroxyprogesterone in H295R cell line at 48hr of chemical exposure. To generalize the intended target to other relatable targets, this assay endpoint is annotated to the steroid hormone intended target family, where the subfamily is progestagens.
Cell culture and media preparation procedures were conducted in accordance with OECD Test No. 456 guidelines, with minor modifications. H295R cells (ATCC CRL-2128) were expanded for 5 passages and frozen in batches in liquid nitrogen. Prior to the steroidogenesis assay, H295R cells were thawed and passed at least 4 times. The maximum passage was 10. Cells were maintained in a 1:1 mixture of DMEM/F12 supplemented with 5ml/L ITS+ Premix (BD Bioscience) and 12.5 ml/L Nu-Serum (BD Bioscience). After seeding cells into 96-well plates at 50-60% confluency, cells were allowed to adhere overnight. Prior to chemical testing, culture medium was replaced with 175 uL medium containing 10 uM forskolin to stimulate steroidogenesis for 48 hours. Following prestimulation, forskolin medium was replaced with medium containing test chemical solubilized in DMSO (ensuring a final concentration of 0.1% DMSO). Test chemicals were incubated for 48 hours, then the medium was removed and split into 2 vials containing approximately 75uL each, and stored at -80 C prior to hormone analysis. For steroid quantification, media samples were shipped to OpAns, LLC (Durham, NC) on dry ice, and samples were thawed to room temperature prior to liquid-liquid extraction. Steroid hormones were extracted from media samples using methyl tertbutyl ether (MTBE). An extra derivatization with dansyl chloride was included for estrogen (estrone and estradiol) detection only. Steroid hormones were separated by HPLC, eluted using a reverse phase C18 gradient with electrospray positive ionization, followed by quantification by tandem mass spectrometry (MS/MS). Data were acquired on a MassHunter Workstation Acquisition version B03.01 (Agilent Technologies, Inc.) and processed using MassHunter Quantitative Analysis for QQQ. Accuracy was determined for each hormone analyte from 3 standards to determine upper and lower limits of quantification (ULOQ and LLOQ, respectively) using a 7-point standard curve. Precision and accuracy of the extraction and quantification methods were calculated as the percent relative standard deviation (%RSD) of the spiked standards and percent spiked standard recovered, respectively. […] Test medium was removed following chemical exposure, and cell viability was evaluated in the same wells by MTT. MTT procedures were as follows: after removal of test medium, 500 uL of 0.5 mg/ml of 3-[4,5-dimethylthiazol-2-y]2,5-diphenyltetrazoliumbromide solution was added to the cells. Following a 4-hour incubation at 37 C and 5% CO2 to allow formazan-crystal formation, the MTT solution was removed and blue formazan salt crystals were solubilized using 500uL anhydrous isopropanol with shaking for 20 minutes. Absorbance was read at 570 and 650nm using a Packard Fusion microplate reader. Background correction of absorbance units was used to determine percent change relative to controls. […]

SMILES	AC50	outcome
O=S1OC[C@@H]2[C@H](CO1)[C@]1(Cl)C(Cl)=C(Cl)[C@@]2(Cl)C1(Cl)Cl (stereo not given in full)	41.2 µM (active)	
CCCSP(=S)(OCC)Oc1ccc(SC)cc1 (stereo not given)	1.41 µM (active)	
O=[N+]([O-])c1ccc(Nc2ccccc2)cc1	1.42 µM (active)	
C[C@]12CC[C@@H](O)C[C@@H]1CC[C@@H]1[C@@H]2CC[C@]2(C)C(=O)CC[C@@H]12	1.87 µM (active)	
CCCCCCCCCCCCN(C)C		inactive
Oc1cccc(-c2ccccc2)c1	9.06 µM (active)	
CCOCn1c(-c2ccc(Cl)cc2)c(C#N)c(Br)c1C(F)(F)F	13.2 µM (active)	
CCOP(=O)(OCC)OC(=CCl)c1ccc(Cl)cc1Cl	5.16 µM (active)	
Cc1cc(C(C)(C)c2ccc(O)c(C)c2)ccc1O		inactive
Cc1cc(C)cc(C)c1		inactive
Oc1c(Br)cc(Br)cc1Br	36 µM (active)	
Oc1c(Cl)cc(Cl)cc1Cl	66.5 µM (active)	
Cc1ccccc1OP(=O)(Oc1ccccc1C)Oc1ccccc1C		inactive
CC(C)(COCC1CO1)COCC1CO1 (stereo not given)		inactive
COC(=O)Nc1cccc(OC(=O)Nc2cccc(C)c2)c1		inactive
CCOP(=S)(OCC)O/N=C(\C#N)c1ccccc1		inactive
CC(C)(C)c1ccccc1O		inactive
COc1ccc(N)cc1	31.7 µM (active)	
CC(C)=CC1C(C(=O)OCc2cccc(Oc3ccccc3)c2)C1(C)C (stereo not given)	26.9 µM (active)	
CCC[CH2][Sn]([Cl])([Cl])[CH2]CCC		inactive
CC(C)(C)c1cc([N+](=O)[O-])cc(C(C)(C)C)c1O		inactive
OC(Cc1ccccc1Cl)(Cn1cncn1)C1(Cl)CC1 (stereo not given)		inactive
Nc1ccc(N)cc1		inactive
Cc1cc(Cl)ccc1O	28.3 µM (active)	
OC(Cc1ccccc1Cl)(Cn1[nH]cnc1=S)C1(Cl)CC1 (stereo not given)		inactive

From PubChem BioAssay (EPA / NIEHS)
